# A selection: hits, their analogues and other compounds. The true share with any hit is near 22%.
# CYP2C19 inh = blockers of cytochrome P450 2C19 activity – biochemical, luminescence, ADME assay, primary screen | P33261 | CYP2C19 Supersomes, luciferin-H EGE luminescence, 30 min | inhibition, % at 5 µM | 96,000 tested, 21% active | AID 778, 2007;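 active = CYP2C19 inhibition above a set limit at 5 µM in the primary screen, cut at about 50% in these data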;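 note: plate controls were negative control wells for no effect and 2.5 mM tranylcypromine positive control for full effect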
# Target sequence (P33261 whole entry, looked up): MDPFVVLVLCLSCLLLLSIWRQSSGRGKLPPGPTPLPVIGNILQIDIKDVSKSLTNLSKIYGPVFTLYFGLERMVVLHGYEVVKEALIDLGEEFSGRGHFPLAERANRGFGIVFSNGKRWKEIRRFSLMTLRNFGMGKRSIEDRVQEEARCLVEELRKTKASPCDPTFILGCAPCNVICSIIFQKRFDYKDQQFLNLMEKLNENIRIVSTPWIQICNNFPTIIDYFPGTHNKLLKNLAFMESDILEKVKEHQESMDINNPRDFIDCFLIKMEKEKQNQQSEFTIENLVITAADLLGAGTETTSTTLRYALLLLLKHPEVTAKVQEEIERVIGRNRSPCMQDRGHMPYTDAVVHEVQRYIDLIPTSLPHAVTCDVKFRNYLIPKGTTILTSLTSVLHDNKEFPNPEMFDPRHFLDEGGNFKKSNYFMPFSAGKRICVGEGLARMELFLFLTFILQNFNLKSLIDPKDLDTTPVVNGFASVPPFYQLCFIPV
# CYP2C9 activ = human CYP2C9 activators, primary screen, biochemical, luminescence; Cytochrome P450 2C9 (Homo sapiens), P11712; activation factor at 5 µM; recombinant CYP2C9, luciferin-H conversion; hits give high values; factor 1 = untreated enzyme, 0 = blocked; AID 1024, 2008; 96,000 tested, 1.4% active;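 active = activation factor of 2 or more for CYP2C9 at a 5 µM dose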;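 note: 0 = sulfaphenazole-blocked wells and 1 = vehicle-only wells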
# CYP2C9 inh = blockers of cytochrome P450 2C9 activity – biochemical, luminescence, ADME assay, primary screen | AID 777, 2007 | inhibition, % at 5 µM | CYP2C9 Supersomes, luciferin-H conversion | 96,000 tested, 20% active;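 active = blocking of liver enzyme CYP2C9 beyond about 50% at 5 µM, limit read from the data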
# CYP2C19 activ = human CYP2C19 activators, primary screen, biochemical, luminescence. AID 1025, 2008. Cytochrome P450 2C19 (Homo sapiens), P33261. recombinant CYP2C19, luciferin-H EGE luminescence; hits give high values; 0 = fully inhibited enzyme, 1 = untreated enzyme. 96,000 tested, under 10 active. activation factor at 5 µM;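 active = activation factor of at least 2 at 5 µM in the primary screen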;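 note: 0 = wells with 2.5 mM tranylcypromine and 1 = vehicle-only wells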
# Measles CPE = compounds protecting cells from measles virus cytopathic effect, primary screen, measles RdRp inhibitor project, single point, MLSMR library, absorbance; Measles virus-infected cells, CPE protection; protection (pct of control), % at 4 µM; 140,000 tested, 1.5% active; AID 841, 2007; in the data active = protection mostly above about 24%, no sharp cut-off; inactive = mostly below about 26%
# * = called active by the depositor; / = no result given.
SMILES,CYP2C19 inh,CYP2C9 activ,CYP2C9 inh,CYP2C19 activ,Measles CPE
COC(=O)c1cc(NC(=O)C2COc3ccccc3O2)ccc1Cl (configuration not stated),94.6*,0.3,71.8*,0.1,3.9
O=C1CC(C(=O)N2CCOCC2)C2(CCCCC2)O1 (configuration not stated),26.1,1.2,-23.9,0.7,11.3
COc1ccc(NC(=O)CN(c2cc(C)cc(C)c2)S(=O)(=O)c2c(C)noc2C)cc1,7.3,0.8,17.2,0.9,17.5
O=C1c2ccccc2C(=O)N1CCCc1nc(-c2ccccn2)no1,-18.2,1.1,-11.4,1.2,20.9
COC(=O)c1ccccc1NC(=O)CSc1nccn1C,85.3*,0.9,7.1,0.1,6.6
C(=C/c1ccnc2nc(SC/C=C/c3ccccc3)nn12)/c1ccccc1,28.4,0.2,79.3*,0.7,22.0
COc1ccc(CCNC(=O)C(C)Sc2ccc(C)cc2)cc1OC (configuration not stated),/,/,/,/,3.6
COc1ccc(S(=O)(=O)NCCSCc2ccco2)cc1C,/,/,/,/,5.5
Cc1cccc(NC(=O)CCn2ccnc2C)c1,62.0*,0.9,14.1,0.4,5.7
COc1ccc(N2CCN(C(=O)CSc3nnc(Cn4nnc5ccccc54)n3C)CC2)cc1,15.4,0.7,33.9,0.8,12.7
COc1ccc(C(NC(=O)c2ccccc2F)NC(=O)c2ccccc2F)cc1,/,/,/,/,10.2
Cc1ccccc1-n1ncc2c(SCC(=O)N3c4ccccc4CC3C)ncnc21 (configuration not stated),34.4,0.4,61.5*,0.7,20.6
COC(=O)NNC(=O)c1ccc(C)c(Br)c1,/,/,/,/,4.9
CSc1ncc2c(n1)-c1cc(C)ccc1SC2,-0.5,0.8,21.0,1,3.9
CCOc1ccc(C(=O)OCC(=O)NCc2ccco2)cc1OCC,69.6*,1.1,-5.9,0.3,7.8
Cc1ccccc1OCC(=O)Nc1cccc(NC(=O)c2ccco2)c1,71.8*,0.8,19.3,0.3,7.2
Cc1cccnc1NC1OC(=O)c2ccccc21 (configuration not stated),-14.6,1,-2.9,1.1,11.5
CCCn1c(SCC(=O)Nc2cc(S(=O)(=O)N3CCOCC3)ccc2OC)n[nH]c1=O,/,/,/,/,49.6*
O=C(Nc1ncc(Cc2ccc(SC(F)F)cc2)s1)c1ccc(OC(F)F)cc1,/,/,/,/,1.2
O=C(NCc1ccc2c(c1)OCO2)c1ccc(CSCc2cccc(Cl)c2)o1,/,/,/,/,2.7
c1cncc(C2Nc3ccccc3-c3nc4ccccc4n32)c1 (configuration not stated),37.2,0.4,57.1*,0.6,8.3
CN(CC(=O)Nn1cnnc1)S(=O)(=O)c1cc(Cl)ccc1Cl,80.8*,0.1,86.9*,0.2,19.0
O=C(Nc1ncc([N+](=O)[O-])s1)C1CCN(S(=O)(=O)c2cnc[nH]2)CC1,48.5,0,96.8*,0.5,8.5
Cc1c(C)n(C(=O)CSc2ncn[nH]2)c2ccccc12,59.4*,1.2,-23.6,0.4,6.2
CCC(C)c1cc(S(=O)(=O)N2CCOCC2)ccc1OC (configuration not stated),69.1*,1.3,-29.4,0.3,5.3
O=C(CSc1nc2ccccc2[nH]1)NCCCn1ccnc1,91.9*,0.1,94.7*,0.1,4.8
Oc1[nH]c2ccccc2c1/C=N/N1CCCCC1,13.7,1.1,-6.7,0.9,15.9
CCSc1nnc(NC(=O)CSc2nc3c(c(=O)n2-c2ccccc2OC)SCC3)s1,/,/,/,/,5.2

# Bioassay records (PubChem BioAssay)
